Experimental data as given in article PMC7862700, “An all-to-all approach to the identification of sequence-specific readers for epigenetic DNA modifications on cytosine”.

Columns and labels:
Experiment in all cases: DAPPL (digital affinity profiling via proximity ligation, sequencing); 10 mM Tris-HCl pH 7.5, 50 mM NaCl, 1 mM DTT, 4% glycerol, room temperature, 30 min; GST-TFs on glutathione beads, 16-mer random dsDNA library, 0.1% formaldehyde crosslink after washing; high values mean tight binding
ELK1 = target: T1, ELK1 (Homo sapiens, UniProt P19419 1-428); conditions: protein: recombinant; tags: N-terminal GST; dsDNA, one strand shown
T1 sequence: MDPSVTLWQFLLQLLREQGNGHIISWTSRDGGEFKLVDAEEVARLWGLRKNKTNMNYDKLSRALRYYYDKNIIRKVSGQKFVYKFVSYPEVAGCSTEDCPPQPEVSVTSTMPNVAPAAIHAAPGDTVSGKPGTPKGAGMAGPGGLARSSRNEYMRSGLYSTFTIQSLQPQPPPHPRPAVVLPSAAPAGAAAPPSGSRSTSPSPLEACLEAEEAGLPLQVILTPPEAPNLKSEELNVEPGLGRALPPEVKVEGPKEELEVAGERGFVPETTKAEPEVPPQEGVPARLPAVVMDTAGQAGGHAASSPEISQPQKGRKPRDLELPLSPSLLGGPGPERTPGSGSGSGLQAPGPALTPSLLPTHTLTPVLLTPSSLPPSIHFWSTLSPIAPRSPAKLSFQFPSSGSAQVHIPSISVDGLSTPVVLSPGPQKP
Procedure, shortened: (§1)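 After expression in yeast as GST fusions, human transcription factors were bound to glutathione beads, DNA-barcoded and mixed with a tag-only sample. The pools were incubated with 200 nmole of a 16-mer random double-stranded DNA library in Tris/NaCl/DTT/glycerol buffer (30 min, room temperature), washed and crosslinked with 0.1% formaldehyde. Proximity ligation with BsaI/T4 ligase ran for 1 h at 37 °C, before PCR amplification and sequencing on an Illumina NextSeq500. Binding signal is a hexamer's read frequency for a factor divided by its frequency for the tag-only sample.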

GABPA = target: T2, GABPA (Homo sapiens, UniProt Q06546 1-454); conditions: protein: recombinant; tags: N-terminal GST; dsDNA, one strand shown
T2 sequence: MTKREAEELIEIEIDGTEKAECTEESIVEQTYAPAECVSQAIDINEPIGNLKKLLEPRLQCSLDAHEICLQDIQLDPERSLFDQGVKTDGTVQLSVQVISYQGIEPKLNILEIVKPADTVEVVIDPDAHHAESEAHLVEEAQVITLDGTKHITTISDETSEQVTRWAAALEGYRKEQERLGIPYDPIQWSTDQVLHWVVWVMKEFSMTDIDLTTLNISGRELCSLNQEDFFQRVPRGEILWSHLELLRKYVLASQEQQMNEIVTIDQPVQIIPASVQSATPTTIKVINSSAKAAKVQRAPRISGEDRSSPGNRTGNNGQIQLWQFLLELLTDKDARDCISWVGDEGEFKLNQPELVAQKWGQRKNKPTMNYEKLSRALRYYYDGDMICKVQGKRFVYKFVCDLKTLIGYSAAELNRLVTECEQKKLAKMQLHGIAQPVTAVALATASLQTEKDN
Procedure, shortened: as §1

ELF1 = ELF1 (Homo sapiens, UniProt P32519 1-619); conditions: protein: recombinant; tags: N-terminal GST; dsDNA, one strand shown
Procedure, shortened: as §1

SPIB = SPIB (Homo sapiens, UniProt Q01892 1-262); conditions: protein: recombinant; tags: N-terminal GST; dsDNA, one strand shown
Procedure, shortened: as §1

ELK3 = target: T3, ELK3 (Homo sapiens, UniProt P41970 1-407); conditions: protein: recombinant; tags: N-terminal GST; dsDNA, one strand shown
T3 sequence: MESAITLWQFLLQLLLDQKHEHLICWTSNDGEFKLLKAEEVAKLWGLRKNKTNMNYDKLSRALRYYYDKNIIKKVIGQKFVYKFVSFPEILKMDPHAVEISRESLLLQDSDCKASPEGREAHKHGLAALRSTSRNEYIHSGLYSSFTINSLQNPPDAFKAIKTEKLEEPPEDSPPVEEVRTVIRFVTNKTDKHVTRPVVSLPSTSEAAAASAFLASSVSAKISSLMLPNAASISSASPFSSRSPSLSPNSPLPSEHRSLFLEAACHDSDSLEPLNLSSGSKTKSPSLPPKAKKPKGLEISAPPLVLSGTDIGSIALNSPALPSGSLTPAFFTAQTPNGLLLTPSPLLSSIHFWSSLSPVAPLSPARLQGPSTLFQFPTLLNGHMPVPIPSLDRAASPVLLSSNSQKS
Procedure, shortened: as §1

FEV = target: T4, FEV (Homo sapiens, UniProt Q99581 1-238); conditions: protein: recombinant; tags: N-terminal GST; dsDNA, one strand shown
T4 sequence: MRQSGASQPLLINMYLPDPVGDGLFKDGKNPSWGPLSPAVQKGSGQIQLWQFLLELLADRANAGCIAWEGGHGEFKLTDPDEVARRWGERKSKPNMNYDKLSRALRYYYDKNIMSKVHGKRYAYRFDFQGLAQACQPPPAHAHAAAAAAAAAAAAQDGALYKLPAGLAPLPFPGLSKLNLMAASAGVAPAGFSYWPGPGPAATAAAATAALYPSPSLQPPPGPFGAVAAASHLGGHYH
Procedure, shortened: as §1

HSF1 = HSF1 (Homo sapiens, UniProt Q00613 1-529); conditions: protein: recombinant; tags: N-terminal GST; chain copies: 3; dsDNA, one strand shown
Procedure, shortened: as §1

SPIC = target: T5, SPIC (Homo sapiens, UniProt Q8N5J4 1-248); conditions: protein: recombinant; tags: N-terminal GST; dsDNA, one strand shown
T5 sequence: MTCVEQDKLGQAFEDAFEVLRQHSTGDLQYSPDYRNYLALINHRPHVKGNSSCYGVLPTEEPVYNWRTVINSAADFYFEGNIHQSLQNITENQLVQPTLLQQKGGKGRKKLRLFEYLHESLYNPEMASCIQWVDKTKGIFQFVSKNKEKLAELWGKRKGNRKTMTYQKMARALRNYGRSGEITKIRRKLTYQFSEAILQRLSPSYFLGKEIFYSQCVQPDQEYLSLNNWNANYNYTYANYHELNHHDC
Procedure, shortened: as §1

ELK4 = target: T6, ELK4 (Homo sapiens, UniProt P28324-2 1-405); conditions: protein: recombinant; tags: N-terminal GST; dsDNA, one strand shown
T6 sequence: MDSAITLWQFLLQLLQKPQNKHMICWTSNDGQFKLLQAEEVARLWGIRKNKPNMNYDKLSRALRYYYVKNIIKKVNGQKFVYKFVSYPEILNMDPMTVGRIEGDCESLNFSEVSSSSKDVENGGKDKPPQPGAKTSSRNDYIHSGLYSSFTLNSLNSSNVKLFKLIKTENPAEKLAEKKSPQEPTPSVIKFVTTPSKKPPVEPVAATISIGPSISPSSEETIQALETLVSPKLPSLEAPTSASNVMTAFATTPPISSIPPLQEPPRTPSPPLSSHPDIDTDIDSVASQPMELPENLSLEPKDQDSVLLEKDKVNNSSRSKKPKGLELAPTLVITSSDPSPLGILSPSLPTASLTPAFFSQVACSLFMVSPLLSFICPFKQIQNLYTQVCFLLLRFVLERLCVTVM
Procedure, shortened: as §1

CRX = CRX (Homo sapiens, UniProt O43186 1-299); conditions: protein: recombinant; tags: N-terminal GST; dsDNA, one strand shown
Procedure, shortened: as §1

ERF = target: T7, ERF (Homo sapiens, UniProt P50548 1-548); conditions: protein: recombinant; tags: N-terminal GST; dsDNA, one strand shown
T7 sequence: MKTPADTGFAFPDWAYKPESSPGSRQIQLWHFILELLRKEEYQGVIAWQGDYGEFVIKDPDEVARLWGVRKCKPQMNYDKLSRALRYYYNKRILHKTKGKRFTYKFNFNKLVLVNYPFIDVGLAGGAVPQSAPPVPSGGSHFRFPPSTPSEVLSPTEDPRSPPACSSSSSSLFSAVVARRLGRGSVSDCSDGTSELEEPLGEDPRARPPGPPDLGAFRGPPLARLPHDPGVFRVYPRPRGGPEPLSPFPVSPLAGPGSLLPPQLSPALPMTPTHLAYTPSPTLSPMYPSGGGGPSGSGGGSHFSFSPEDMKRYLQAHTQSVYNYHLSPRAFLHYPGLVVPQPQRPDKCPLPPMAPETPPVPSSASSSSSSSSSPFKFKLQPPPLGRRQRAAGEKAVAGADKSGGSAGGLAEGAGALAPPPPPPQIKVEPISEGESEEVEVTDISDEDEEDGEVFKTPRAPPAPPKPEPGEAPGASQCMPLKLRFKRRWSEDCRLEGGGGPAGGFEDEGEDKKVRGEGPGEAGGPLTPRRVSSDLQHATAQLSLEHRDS
Procedure, shortened: as §1

ETV3L = target: T8, ETV3L (Homo sapiens, UniProt Q6ZN32 1-361); conditions: protein: recombinant; tags: N-terminal GST; dsDNA, one strand shown
T8 sequence: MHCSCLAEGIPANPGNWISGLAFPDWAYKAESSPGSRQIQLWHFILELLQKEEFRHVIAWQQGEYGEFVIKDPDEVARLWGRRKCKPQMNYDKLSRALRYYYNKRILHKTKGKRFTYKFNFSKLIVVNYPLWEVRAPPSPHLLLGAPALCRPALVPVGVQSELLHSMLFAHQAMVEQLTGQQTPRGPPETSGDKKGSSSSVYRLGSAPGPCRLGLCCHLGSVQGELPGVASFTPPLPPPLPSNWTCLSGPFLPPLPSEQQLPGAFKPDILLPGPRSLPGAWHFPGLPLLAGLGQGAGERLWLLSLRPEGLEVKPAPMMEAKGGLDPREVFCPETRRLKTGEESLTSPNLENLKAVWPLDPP
Procedure, shortened: as §1

ETS2 = target: T9, ETS2 (Homo sapiens, UniProt P15036 1-469); conditions: protein: recombinant; tags: N-terminal GST; dsDNA, one strand shown
T9 sequence: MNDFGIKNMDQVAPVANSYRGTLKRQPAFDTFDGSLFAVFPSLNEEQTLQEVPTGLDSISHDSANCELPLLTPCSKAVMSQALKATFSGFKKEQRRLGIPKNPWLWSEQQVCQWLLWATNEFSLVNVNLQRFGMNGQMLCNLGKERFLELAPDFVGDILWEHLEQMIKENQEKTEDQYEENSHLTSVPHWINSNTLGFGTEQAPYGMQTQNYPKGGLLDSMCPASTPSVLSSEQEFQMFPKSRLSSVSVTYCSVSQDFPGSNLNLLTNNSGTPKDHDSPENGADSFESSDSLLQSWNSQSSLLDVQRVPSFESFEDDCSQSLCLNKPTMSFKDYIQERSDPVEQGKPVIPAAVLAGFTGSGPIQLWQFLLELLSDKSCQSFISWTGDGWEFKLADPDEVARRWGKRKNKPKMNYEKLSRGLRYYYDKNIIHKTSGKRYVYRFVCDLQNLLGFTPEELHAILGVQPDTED
Procedure, shortened: as §1

SPDEF = target: T10, SPDEF (Homo sapiens, UniProt O95238 1-335); conditions: protein: recombinant; tags: N-terminal GST; dsDNA, one strand shown
T10 sequence: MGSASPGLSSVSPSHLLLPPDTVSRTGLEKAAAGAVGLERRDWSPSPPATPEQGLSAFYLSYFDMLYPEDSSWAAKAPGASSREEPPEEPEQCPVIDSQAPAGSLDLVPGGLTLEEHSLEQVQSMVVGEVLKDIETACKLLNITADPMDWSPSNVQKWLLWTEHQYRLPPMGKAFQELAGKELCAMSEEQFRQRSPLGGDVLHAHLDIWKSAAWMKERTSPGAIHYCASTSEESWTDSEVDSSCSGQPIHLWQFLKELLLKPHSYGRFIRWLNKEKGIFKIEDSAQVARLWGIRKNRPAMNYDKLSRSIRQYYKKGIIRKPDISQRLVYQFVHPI
Procedure, shortened: as §1

ETV7 = target: T11, ETV7 (Homo sapiens, UniProt Q9Y603 1-341); conditions: protein: recombinant; tags: N-terminal GST; dsDNA, one strand shown
T11 sequence: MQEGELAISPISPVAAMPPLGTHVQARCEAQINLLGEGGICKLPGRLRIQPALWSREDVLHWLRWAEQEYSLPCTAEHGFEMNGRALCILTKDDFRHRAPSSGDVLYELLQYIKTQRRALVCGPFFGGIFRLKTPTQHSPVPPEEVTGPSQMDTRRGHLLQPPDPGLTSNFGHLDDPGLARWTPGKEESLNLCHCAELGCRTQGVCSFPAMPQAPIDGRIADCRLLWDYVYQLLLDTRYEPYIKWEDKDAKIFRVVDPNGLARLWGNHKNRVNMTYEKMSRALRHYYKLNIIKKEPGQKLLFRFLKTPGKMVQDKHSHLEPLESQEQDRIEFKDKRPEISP
Procedure, shortened: as §1

ETV3 = target: T12, ETV3 (Homo sapiens, UniProt P41162-2 1-143); conditions: protein: recombinant; tags: N-terminal GST; dsDNA, one strand shown
T12 sequence: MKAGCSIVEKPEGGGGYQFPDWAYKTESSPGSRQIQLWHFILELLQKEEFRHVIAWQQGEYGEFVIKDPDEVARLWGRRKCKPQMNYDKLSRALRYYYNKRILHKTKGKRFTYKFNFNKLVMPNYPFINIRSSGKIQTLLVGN
Procedure, shortened: as §1

Sequence of ELF1 (P32519 whole entry): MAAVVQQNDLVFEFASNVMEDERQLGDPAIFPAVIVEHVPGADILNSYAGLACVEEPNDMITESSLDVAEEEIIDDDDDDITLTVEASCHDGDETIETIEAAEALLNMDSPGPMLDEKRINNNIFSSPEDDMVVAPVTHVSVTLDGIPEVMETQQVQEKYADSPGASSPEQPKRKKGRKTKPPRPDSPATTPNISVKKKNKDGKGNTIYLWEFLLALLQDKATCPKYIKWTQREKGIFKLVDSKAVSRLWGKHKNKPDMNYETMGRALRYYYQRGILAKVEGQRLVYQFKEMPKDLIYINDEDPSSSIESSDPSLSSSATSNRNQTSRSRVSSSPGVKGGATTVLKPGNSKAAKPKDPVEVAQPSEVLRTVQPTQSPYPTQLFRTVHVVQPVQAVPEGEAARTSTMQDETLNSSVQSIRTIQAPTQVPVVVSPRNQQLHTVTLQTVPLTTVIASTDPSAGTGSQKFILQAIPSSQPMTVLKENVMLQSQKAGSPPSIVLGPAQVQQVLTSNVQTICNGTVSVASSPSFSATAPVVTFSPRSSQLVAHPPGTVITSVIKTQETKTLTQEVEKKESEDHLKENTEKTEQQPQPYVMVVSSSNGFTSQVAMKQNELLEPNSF
Sequence of HSF1 (Q00613 whole entry): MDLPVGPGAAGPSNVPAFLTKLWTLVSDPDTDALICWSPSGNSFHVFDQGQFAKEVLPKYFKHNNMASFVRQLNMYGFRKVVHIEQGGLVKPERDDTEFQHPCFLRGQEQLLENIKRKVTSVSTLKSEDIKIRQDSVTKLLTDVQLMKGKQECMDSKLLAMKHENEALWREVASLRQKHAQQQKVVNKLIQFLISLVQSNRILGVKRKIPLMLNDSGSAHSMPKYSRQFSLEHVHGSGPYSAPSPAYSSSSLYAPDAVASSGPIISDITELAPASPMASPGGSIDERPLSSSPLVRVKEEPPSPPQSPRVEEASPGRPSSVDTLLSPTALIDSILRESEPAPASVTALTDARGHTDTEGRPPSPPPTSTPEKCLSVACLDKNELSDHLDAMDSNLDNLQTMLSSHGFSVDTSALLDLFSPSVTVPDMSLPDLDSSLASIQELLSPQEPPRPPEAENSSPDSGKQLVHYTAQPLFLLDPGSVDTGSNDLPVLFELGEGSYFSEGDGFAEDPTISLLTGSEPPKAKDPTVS
Sequence of SPIB (Q01892 whole entry): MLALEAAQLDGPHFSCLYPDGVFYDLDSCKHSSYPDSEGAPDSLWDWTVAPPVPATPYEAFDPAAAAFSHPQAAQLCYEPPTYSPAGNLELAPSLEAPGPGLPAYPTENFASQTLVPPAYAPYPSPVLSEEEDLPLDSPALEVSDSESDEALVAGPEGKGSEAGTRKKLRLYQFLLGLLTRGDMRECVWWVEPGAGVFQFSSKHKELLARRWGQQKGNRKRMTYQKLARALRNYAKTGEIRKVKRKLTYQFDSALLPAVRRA
Sequence of CRX (O43186 whole entry): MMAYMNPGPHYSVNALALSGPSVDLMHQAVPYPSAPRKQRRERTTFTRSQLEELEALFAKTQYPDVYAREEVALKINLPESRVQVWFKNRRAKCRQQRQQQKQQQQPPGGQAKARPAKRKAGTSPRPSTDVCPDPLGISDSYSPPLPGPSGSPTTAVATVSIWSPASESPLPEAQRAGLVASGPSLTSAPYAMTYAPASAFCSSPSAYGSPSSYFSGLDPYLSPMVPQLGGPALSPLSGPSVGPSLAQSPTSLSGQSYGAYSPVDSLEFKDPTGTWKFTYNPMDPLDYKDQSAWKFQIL

With TCGCAT the binding signal (ELK1) was 1.06 fold enrichment (6-mer frequency, TF over GST control), the binding signal (GABPA) was 1.02 fold enrichment (6-mer frequency, TF over GST control) and the binding signal (ELF1) was 1.04 fold enrichment (6-mer frequency, TF over GST control). The binding signal (SPIB) was 1.06 fold enrichment (6-mer frequency, TF over GST control), the binding signal (ELK3) was 1.01 fold enrichment (6-mer frequency, TF over GST control) and the binding signal (FEV) was 1.08 fold enrichment (6-mer frequency, TF over GST control). The binding signal (HSF1) was 1.04 fold enrichment (6-mer frequency, TF over GST control), the binding signal (SPIC) was 1.02 fold enrichment (6-mer frequency, TF over GST control) and the binding signal (ELK4) was 1.08 fold enrichment (6-mer frequency, TF over GST control). The binding signal (CRX) was 1.15 fold enrichment (6-mer frequency, TF over GST control), the binding signal (ERF) was 1.07 fold enrichment (6-mer frequency, TF over GST control) and the binding signal (ETV3L) was 1.03 fold enrichment (6-mer frequency, TF over GST control). The binding signal (ETS2) was 1.04 fold enrichment (6-mer frequency, TF over GST control), the binding signal (SPDEF) was 1.03 fold enrichment (6-mer frequency, TF over GST control) and the binding signal (ETV7) was 1.01 fold enrichment (6-mer frequency, TF over GST control). For the same sequence, the binding signal (ETV3) was 1.03 fold enrichment (6-mer frequency, TF over GST control).
